Measured values as given in PubChem BioAssay AID463173 (ICCB-Longwood Screening Facility, Harvard Medical School, 2010).
Hit rate of the full screen: of about 52,000 compounds, about 4,300 (8.3%) were called active. Only a selection was taken, and actives are over-represented in it overall. A number with no mark means an inactive call. Cut-off read from the data, not from the text of the source: active = survival mostly below about 52% (no sharp cut-off); inactive = mostly above about 56%.

Tested on: DeltatarO mutant
Assay: S. aureus survival, RN4220 and DeltatarO strains – OD600, teichoic acid synthesis inhibitors, primary screen (AID 463173)
Settings: S. aureus RN4220 wild type/DeltatarO growth, OD600, 18 h, hits give low values, screened at 18.75 µg/mL (by protocol)

SMILES | survival
Cc1ccc(Nc2nc3ccccc3nc2-n2nc(C)cc2C)c(Cl)c1 | 70%
CCCc1oc2ccc(NS(=O)(=O)c3ccc(OCC)cc3)cc2c1C(=O)OCC | 65%
Cc1ccc2c(c1)sc1nc(=O)n(-c3cccc(Cl)c3)c(=O)n12 | 85%
COc1ccccc1-c1noc(-c2ccc(N3CCOCC3)c([N+](=O)[O-])c2)n1 | 100%
CC1=C(C(=O)NCc2ccc(Cl)cc2)C2(CCC(C)CC2)OC1=O (stereo unspecified) | 86%
Cc1cccc(OCc2ccc(-c3nc(C#N)c(NCc4cccnc4)o3)o2)c1 | 79%
CCc1cccc(NC(=O)CN2C(=O)COc3ccc(S(=O)(=O)Nc4ccccc4)cc32)c1 | 82%
Cc1ccc(NC(=O)c2ccc(CN3CC(=O)N4CCCCC4C3=O)cc2)cc1C (stereo unspecified) | 77%
Cc1ccc(S(=O)(=O)NNC(=S)NCC2CCCO2)cc1 (stereo unspecified) | 69%
O=C(NCc1cccc(Cl)c1)c1cc2c(s1)-c1ccccc1SC2 | 64%
O=C(c1cc2ccc3cccnc3c2[nH]1)N1CCN(c2ccc(Cl)cc2)CC1 | 84%
CCC(C(=O)Nc1ccccc1OC)n1c(C(=O)OC)cc2sc(Cl)cc21 (stereo unspecified) | -6% (active)
CCOc1ccc(-c2c(C)nn3c(C)c(C(=O)NCc4cccc(OC)c4)cnc23)cc1OCC | 77%
CCOc1ccc(-c2nnc(SCC(=O)NCc3ccc(C)cc3)nc2-c2ccc(OCC)cc2)cc1 | 106%
CCOC(=O)c1cccc(Nc2c3c(nc4ccccc24)CCC3)c1 | 68%
Cc1cccc(N2CCN(C(=O)c3cc4c(=O)oc5ccccc5c4s3)CC2)c1C | 66%
CCOC(=O)c1cc(OC(=O)c2cc(OC)c(OC)c(OC)c2)n(-c2ccccc2)n1 | 54% (active)
O=C1C(c2nc3ccccc3[nH]2)=C(O)c2ccccc21 | 74%
Cc1ccc(-n2ncc(C(=O)NCCCN3CCc4ccccc4C3)c2C2CCN(C(=O)OC(C)(C)C)CC2)cc1C | 73%
COCCCNC(=O)CSc1c2c(nc3ccc(Cl)cc13)CCCC2 | 68%
CCCCOc1ccc(C(=O)NCCc2csc3nc(-c4ccccc4F)nn23)cc1 | 84%
CCOc1ccc(NC(=O)c2oc3ccccc3c2NC(=O)c2ccc(OC)cc2OC)cc1 | 51%
CC(C)c1ccc(NC(=O)c2ccc(CN3CC(=O)N4CCCCC4C3=O)cc2)cc1 (stereo unspecified) | 77%
COc1ccc(Cl)cc1NC(=O)c1nn(C)c2c1CS(=O)(=O)c1ccccc1-2 | 53%

SMILES | survival
COc1cc(NC(=O)c2cccc3c2C(=O)N(C2CCCCC2)C3)cc(OC)c1 | 90%
Cc1ccc(NC(=O)CSc2nnc3scc(-c4ccccc4)n23)cc1 | 15% (active)
CCN(C(=O)c1c(C)oc2ncnc(N3CCCCC3)c12)c1cc(C)ccc1C | 95%
Cc1ccc(-n2cc(C(=O)OCc3ccc(Cl)cc3)c3ccccc3c2=O)cc1 | 67%
Cc1ccc(NC(=O)CSc2nc(=O)cc(N)n2-c2ccccc2)cc1 | 87%
COc1ccc(OC)c(CNC(=O)c2cc3ccc4cccnc4c3[nH]2)c1 | 112%
CC1CCN(S(=O)(=O)c2ccc(NC(=O)CSc3nnnn3C)cc2)CC1 | 97%
O=C(Nc1cc2c(cc1C(=O)c1cccc(Br)c1)OCCO2)c1ccccc1F | 28% (active)
CCc1cccc(C)c1NC(=O)CCCn1nc(C)c2sc3ccccc3c2c1=O | 86%
COc1ccc(OC)c(CCNC(=O)c2cc3c(-c4ccccc4F)nn(C)c3s2)c1 | 54%
COc1ccc(CCNc2ncnc3c2cnn3-c2ccc(C)cc2)cc1 | 81%
Cc1ccc(-c2nnc3c4ccccc4c(-c4ccccc4)nn23)cc1 | 134%
Cc1ccc(NC(=O)c2nc(S(C)(=O)=O)ncc2N(Cc2ccco2)Cc2ccco2)cc1 | 44%
CCCCS(=O)(=O)c1nc(-c2ccc(Br)cc2)cc(-c2ccccc2)c1C#N | 119%
CN(CCCNC(=O)Cn1ncc2c([nH]c3ccccc32)c1=O)Cc1ccccc1 | 100%
Cc1cc(C)c(S(=O)(=O)N2CCC(n3c(C(F)(F)F)nc4cccnc43)CC2)c(C)c1 | 79%
COc1ccc(Br)cc1CNC(=O)c1cnc2sc(N3CCCC3)nn2c1=O | 98%
CCOC(=O)c1cc2c(=O)n3ccccc3nc2n(C)c1=NC(=O)c1c(-c2ccccc2Cl)noc1C | 141%
CCN(CC)c1ccc(NC(=O)c2cnn3c(C(F)F)cc(-c4ccccc4)nc23)cc1 | 59% (active)
CC(C)(C)OC(=O)N1CCC(c2c(C(=O)NCc3ccccn3)cnn2-c2ccccc2Cl)CC1 | -4% (active)
Cc1cccc(N(C)C(=O)Cc2c(C(=O)O)[nH]c3ccccc23)c1 | 134%
CCOc1ccc(-n2c(SCC(=O)NCc3ccco3)nc3c([nH]c4ccccc43)c2=O)cc1 | 37% (active)
CCC1CCCCN1S(=O)(=O)c1cc2c(cc1C)NC(=O)CO2 (stereo unspecified) | 105%
CCOC(=O)c1c(C)oc2ccc(N(C(=O)c3ccncc3)S(=O)(=O)c3ccc(F)cc3C)cc12 | 79%

SMILES | survival
CCOc1ccc(/C=C/c2nc(C#N)c(NC3CCCCC3)o2)cc1 | 65%
CC(C)c1ccc(C2N=C(N)Nc3nc4ccccc4n32)cc1 (stereo unspecified) | 101%
O=C(Nc1cccc(-c2nc3ccccc3[nH]2)c1)c1c(F)cccc1F | 37% (active)
Cc1ccccc1Cn1nnc2c(=O)[nH]c(C3CCCN(C(=O)c4ccc(F)cc4)C3)nc21 (stereo unspecified) | 114%
COc1ccc(NC(=O)c2cc(C)nc3c2c(C)nn3-c2cccc(Cl)c2C)c(OC)c1 | 88%
CC(=O)N1CCCC1c1nc2ccccc2n1Cc1cccc(C)c1 (stereo unspecified) | 72%
C/C(=N\NC(N)N)C1CCCCCCCCCCC1 | 0% (active)
Cc1ccc2c(c1)N(C(=O)N1CCC(C(=O)NCc3cccs3)CC1)CC(C)O2 (stereo unspecified) | 91%
Cc1oc(-c2cccc(Cl)c2)nc1CN1CCCC(C(=O)NCc2ccc(Cl)cc2)C1 (stereo unspecified) | -1% (active)
CCCCN(CC)C(=O)CSc1nc2n[nH]c(C)c2c(=N)n1-c1cccc(OC)c1 | 109%
CC(=O)c1ccc(N2CCN(C(=O)C3CCN(S(=O)(=O)c4cn(C)cn4)CC3)CC2)cc1 | 69%
O=C1COc2cc(S(=O)(=O)CCC(=O)N3CCN(c4cccc(Cl)c4)CC3)c(Cl)cc2N1 | 66%
Cc1cccc(NC(=O)c2ccc(-n3c(C)nnc3C)cc2)c1 | 88%
CN(C)c1ccc(C(CNS(=O)(=O)c2ccc(Br)cc2)N2CCOCC2)cc1 (stereo unspecified) | 74%
CCOC(=O)c1cccc(NC(=O)Cc2ccc(NC(=O)N3CCCCc4ccccc43)cc2)c1 | 76%
COc1ccc(CCNC(=O)c2cc(-c3ccc(Cl)cc3)on2)cc1OC | 64%
CCOC(=O)c1cc(C(=O)OCC)c(=S)[nH]c1O | 98%
CCOC(=O)c1cnc2c(ccc3ccccc32)c1Nc1cccc(C(F)(F)F)c1 | 36% (active)
Cc1cccc(CC(=O)NCCc2sc3nc(-c4ccc(F)cc4)nn3c2C)c1 | 91%
CC(C)NC(=O)c1ccc(Cn2c(SCc3ccc(F)cc3)nc3cccnc32)cc1 | 55%
CCOC(=O)c1c(C)oc2nc(C)nc(Nc3ccc(C)c(Cl)c3)c12 | 89%
COc1cccc(-n2c(-c3ccc(Cl)cc3)cc3c2CC(C)(C)CC3=O)c1 | 35% (active)
Cc1ccc(Cl)cc1N1CCN(c2ncnc3onc(-c4ccc(F)cc4)c23)CC1 | 97%
CCc1cccc(C)c1Nc1c(-c2ccc(F)cc2)nc2sccn12 | 35%

SMILES | survival
CCC(=O)N1c2ccc(S(=O)(=O)NCCc3ccccc3)cc2CC1C (stereo unspecified) | 77%
Cc1cccc(S(=O)(=O)c2cn(Cc3ccccc3)c3cc(N4CCCCC4)c(F)cc3c2=O)c1 | 82%
Cc1cc(C)c2sc(NC(=O)c3ccc(S(=O)(=O)N4CCCC4)cc3)nc2c1 | 37% (active)
Oc1ccc(NCc2ccccc2OCc2ccc(Cl)cc2)cc1 | 91%
CCOc1cc(C2C(C(=O)OC)=C(C)NC3=C2C(=O)c2ccccc23)c(Br)cc1OC (stereo unspecified) | 52%
CC1CCCc2sc3nc(SCC(=O)c4ccc(Br)cc4)nc(N)c3c21 (stereo unspecified) | 42%
COc1ccccc1NC(=O)CSc1nnc2c(n1)[nH]c1ccccc12 | 77%
CCc1cccc(NC(=O)c2c(C)oc3nc(C)nc(N4CCCC4)c23)c1 | 103%
CC(C)c1ccc(CN(Cc2ccco2)c2cnc(S(C)(=O)=O)nc2C(=O)Nc2ccccc2)cc1 | 44% (active)
COc1ccc(NC(=O)c2cc3c([nH]c2=O)CC(c2ccccc2)CC3=O)cc1 (stereo unspecified) | 91%
CCOc1ccc(CCNC(=O)c2cc3c(s2)-c2ccccc2OC3)cc1OCC | 67%
COc1cc(NC(=O)c2sc3nc4n(c(=O)c3c2C)CCCCC4)cc(OC)c1OC | 42% (active)
CCOC(=O)c1ccc(N2C(=O)c3[nH]nc(-c4ccccc4)c3C2c2ccc(CC)cc2)cc1 (stereo unspecified) | 100%
O=C(Nc1cccc(C(F)(F)F)c1)N1CCC(CN2CCCCCC2)CC1 | 83%
Cc1cccc2nc(-c3ccc(N(C)C)cc3)c(Nc3ccc4c(c3)OCO4)n12 | 102%
O=C(c1cc2ccc3cccnc3c2[nH]1)N1CCN(c2ccccc2)CC1 | 75%
Cc1cc(=O)n2c(C(=O)Nc3ccc(C)c(Cl)c3)c(C(=O)Nc3ccccc3)sc2n1 | 56% (active)
CCN(c1cccc(C)c1)S(=O)(=O)c1nnc(NC(=O)c2cccs2)s1 | 21% (active)
CCOC(=O)c1cnc(N2CCN(c3cccc(C)c3C)CC2)c2ccccc12 | 77%
CCOC(=O)c1ccc(N2C(=O)c3n[nH]c(-c4ccco4)c3C2c2ccc(F)cc2)cc1 (stereo unspecified) | 22% (active)
COc1ccc(OC)c(NC(=O)c2cn(CC(C)C)c(=O)c3cc(OC)c(OC)cc23)c1 | 50% (active)
Cc1cc(OCCn2cc(C(=O)c3ccco3)c3ccccc32)ccc1Cl | 53%
O=C1Nc2ccccc2N(O)N1c1ccccc1Cl | 90%
CCOC(=O)c1c(-c2cccs2)csc1NC(=O)C(F)(F)F | 70%
